Several values for one entry are separate records, joined by “and”; a condition that tells them apart may be missing. Equal entries are not always repeated. Screen size: about 5,500 compounds; about 2,000 (36%) were called active. Another 18% or so got no clear call; they are omitted. Cut-off read from the data, not from the text of the source: active = normalized growth mostly below about 0.91 (no sharp cut-off); inconclusive = no clear call, values can overlap the other calls; inactive = mostly above about 0.92. The list shows a part of the results.
Experiment: chemical genetic growth profiling, strain panel (AID 1159580);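 note: tested at 20 µM; growth read once vehicle control cultures reached saturation at 30 °C; 1 = growth at the plate median or of vehicle wells; lower values mean less growth of the strain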
Settings: S. cerevisiae deletion strains, growth OD

Measured: normalized growth

CCCCCCCCC(=O)NCc1ccc(O)c(OC)c1
inactive: locus YAL013W, strain DEP1, stronger effect = lower value 0.99 | locus YAL021C, strain ccr4, stronger effect = lower value 0.996 | locus YAL026C, strain drs2, stronger effect = lower value 1.01 | locus YAL030W, strain snc1, stronger effect = lower value 1 | locus YAL040C, strain CLN3, stronger effect = lower value 0.982 | locus YBL061C, strain skt5, stronger effect = lower value 1.01 | locus YBR009C, strain hhf1, stronger effect = lower value 0.987 | locus YBR021W, strain FUR4, stronger effect = lower value 0.958 | locus YBR023C, strain chs3, stronger effect = lower value 0.989 | locus YBR171W, strain sec66, stronger effect = lower value 0.983 | locus YBR229C, strain ROT2, stronger effect = lower value 0.988 | locus YBR231C, strain swc5, stronger effect = lower value 0.995 | locus YBR279W, strain paf1, stronger effect = lower value 1.01 | locus YCL011C, strain gbp2, stronger effect = lower value 0.981 | locus YCL016C, strain dcc1, stronger effect = lower value 0.984 | locus YCL029C, strain bik1, stronger effect = lower value 0.989 | locus YCL061C, strain MRC1 (second series), stronger effect = lower value 0.994 | locus YCL061C, strain MRC1, stronger effect = lower value 1 | locus YCL069W, strain vba3, stronger effect = lower value 0.979 | locus YCR088W, strain abp1, stronger effect = lower value 0.975 | locus YDL005C, strain med2, stronger effect = lower value 0.995 | locus YDL035C, strain GPR1, stronger effect = lower value 0.981 | locus YDL040C, strain nat1, stronger effect = lower value 1 | locus YDL074C, strain BRE1, stronger effect = lower value 0.981 | locus YDL101C, strain DUN1, stronger effect = lower value 0.976 | locus YDL134C, strain PPH21, stronger effect = lower value 0.976 | locus YDL185W, strain tfp1, stronger effect = lower value 0.991 | locus YDL192W, strain arf1, stronger effect = lower value 0.989 | locus YDR001C, strain nth1, stronger effect = lower value 0.988 | locus YDR069C, strain doa4, stronger effect = lower value 1 | locus YDR101C, strain arx1, stronger effect = lower value 0.98 | locus YDR137W, strain rgp1, stronger effect = lower value 1.03 | locus YDR150W, strain NUM1, stronger effect = lower value 0.989 | locus YDR159W, strain sac3, stronger effect = lower value 1.07 | locus YDR162C, strain NBP2, stronger effect = lower value 1.01 | locus YDR195W, strain ref2 1.04 | locus YDR297W, strain sur2, stronger effect = lower value 1 | locus YDR318W, strain mcm21, stronger effect = lower value 0.965 | locus YDR334W, strain swr1, stronger effect = lower value 0.997 | locus YDR335W, strain msn5, stronger effect = lower value 1.01 | locus YDR363W, strain ESC2, stronger effect = lower value 0.988 | locus YDR388W, stronger effect = lower value 0.981 | locus YDR392W, strain spt3, stronger effect = lower value 0.805 | locus YDR502C, strain sam2, stronger effect = lower value 0.978 | locus YEL003W, strain gim4, stronger effect = lower value 0.985 | locus YEL037C, strain rad23, stronger effect = lower value 0.982 | locus YEL061C, strain CIN8 (second series), stronger effect = lower value 0.982 | locus YEL061C, strain CIN8, stronger effect = lower value 0.998 | locus YER002W, strain NOP16, stronger effect = lower value 0.986 | locus YER015W, strain faa2, stronger effect = lower value 1.01 | locus YER016W, strain bim1, stronger effect = lower value 1.01 | locus YER110C, stronger effect = lower value 0.981 | locus YER111C, strain swi4, stronger effect = lower value 0.991 | locus YER155C, strain BEM2 (second series), stronger effect = lower value 0.964 | locus YER155C, strain BEM2, stronger effect = lower value 0.985 | locus YER167W, strain BCK2, stronger effect = lower value 0.978 | locus YFR010W, strain ubp6, stronger effect = lower value 1.02 | locus YGL078C, strain dbp3, stronger effect = lower value 0.992 | locus YGL086W, strain mad1, stronger effect = lower value 0.967 | locus YGL167C, strain pmr1, stronger effect = lower value 1 | locus YGL173C, strain kem1, stronger effect = lower value 1.01 | locus YGL227W, strain vid30, stronger effect = lower value 0.971 | locus YGL240W, strain doc1, stronger effect = lower value 0.994 | locus YGL248W, strain PDE1, stronger effect = lower value 0.981 | locus YGL253W, strain hxk2, stronger effect = lower value 1.03 | locus YGR078C, strain PAC10, stronger effect = lower value 1.01 and 1 | locus YGR135W, strain pre9, stronger effect = lower value 0.987 | locus YGR229C, strain SMI1, stronger effect = lower value 1 | locus YGR252W, strain gcn5, stronger effect = lower value 0.872 | locus YHR013C, strain ard1, stronger effect = lower value 0.992 | locus YHR027C, strain rpn1, stronger effect = lower value 1.02 | locus YHR030C, strain SLT2, stronger effect = lower value 0.988 and 1.01 | locus YHR079C, strain IRE1 (second series), stronger effect = lower value 0.985 | locus YHR079C, strain IRE1, stronger effect = lower value 0.985 | locus YHR094C, strain hxt1, stronger effect = lower value 0.979 | locus YHR129C, strain ARP1, stronger effect = lower value 0.988 | locus YHR142W, strain chs7, stronger effect = lower value 0.983 | locus YHR200W, strain rpn10, stronger effect = lower value 0.981 | locus YIL066C, strain RNR3, stronger effect = lower value 0.953 | locus YIL073C, strain SPO22, stronger effect = lower value 0.958 | locus YIL125W, strain kgd1, stronger effect = lower value 0.99 | locus YIR030C, strain dcg1, stronger effect = lower value 0.983 | locus YJL092W, strain hpr5, stronger effect = lower value 0.978 | locus YJL095W, strain BCK1 (second series), stronger effect = lower value 1 | locus YJL095W, strain BCK1, stronger effect = lower value 0.989 and 1 | locus YJL115W, strain asf1, stronger effect = lower value 0.988 | locus YJL129C, strain trk1, stronger effect = lower value 0.977 | locus YJL134W, strain LCB3, stronger effect = lower value 0.989 | locus YJL154C, strain vps35, stronger effect = lower value 0.983 | locus YJL164C, strain tpk1, stronger effect = lower value 0.972 | locus YJL166W, strain qcr8, stronger effect = lower value 0.991 | locus YJL168C, strain set2, stronger effect = lower value 0.99 | locus YJL187C, strain SWE1 (second series), stronger effect = lower value 0.978 | locus YJL187C, strain SWE1, stronger effect = lower value 1.02 | locus YJR043C, strain POL32, stronger effect = lower value 0.983 | locus YJR066W, strain TOR1, stronger effect = lower value 0.91

Reference: PubChem BioAssay AID1159580 (chemical genetic matrix, 2015)
